The results in this text go back to PubChem BioAssay AID686949 (The Scripps Research Institute Molecular Screening Center, 2013).

About 2,200 (69%) of roughly 3,200 compounds were called active.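 How the source made its calls: active means activation, as change over the incubation, above the mean of all tested compounds plus 3 SD (cut at about 13% in these data); inactive means the rest.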 So high a share suggests a set chosen from earlier hits. A selection follows.

The target in this assay is Kallikrein-7 (Homo sapiens) (UniProt P49862). Briefly: activation of human kallikrein-7 proenzyme – biochemical, fluorescence intensity, triplicate, confirmation (AID 686949). The settings on record: purified proKLK7, EDANS-DABCYL substrate fluorescence; at 7 µM; stronger effect = higher value; scaled: vehicle 0, mature enzyme 100.
Chain of Kallikrein-7 (Homo sapiens) (P49862 whole entry, looked up): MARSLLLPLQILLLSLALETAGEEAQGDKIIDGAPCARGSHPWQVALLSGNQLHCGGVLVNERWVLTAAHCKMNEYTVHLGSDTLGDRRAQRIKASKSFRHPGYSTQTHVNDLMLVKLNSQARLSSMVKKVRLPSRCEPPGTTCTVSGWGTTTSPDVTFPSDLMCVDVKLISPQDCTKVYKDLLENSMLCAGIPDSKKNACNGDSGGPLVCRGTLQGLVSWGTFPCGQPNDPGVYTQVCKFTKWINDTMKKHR
On to `CC1CCCN(C(=O)c2cc(-c3ccco3)nc3ccccc23)C1` (centres undefined), for which the activation was 36.6% (active).

For `CC1CC(C)CN(S(=O)(=O)c2cccc(C(=O)N3C(=O)c4cccc(N)c4C3=O)c2)C1` (centres undefined), the activation was 240% (active).

With `CC(C)Cc1nc(Nc2ccc(S(=O)(=O)N3CCCC3)cc2)c2nnn(Cc3ccccc3)c2n1`, the activation is 43.6% (active).

For the compound `CC(OC(=O)c1ccccc1NCCO)C(=O)Nc1ccnn1C(C)C` (centres undefined), the activation is 26.1% (active).

On to `CCNC(=S)Nc1ccc2c(c1)c(=O)n(C)n2Cc1ccc(Cl)cc1`, for which the activation was -4.46% (inactive).

As for `COc1ccc(CCNC(=O)Nc2ccc3c(c2)c(=O)n(C)n3C)cc1OC`, the activation is 24.5% (active).

Consider `CCN(CC)CCCNC(=O)c1cc2c(=O)[nH]c3ccc(C)cc3c2s1`, for which the activation was 1.54% (inactive).

In the case of `COCC(C)OC(=O)c1c(N)n(CCCN2CCOCC2)c2nc3ccccc3nc12` (centres undefined), the activation was 20% (active).

As to `Cc1cc(=O)oc2c3c(cc(OCC(=O)NCCC(=O)N[C@@H](C)C(=O)O)c12)OC(C)(C)CC3`, the activation is 58.2% (active).

Consider `CCOC(=O)NN1C(=O)c2ccccc2NC1c1cccc(O)c1` (centres undefined), for which the activation is 19.6% (active).

Take `COc1ccc2c(c1)CCc1cn3ncc(C#N)c3nc1-2`: the activation was -106% (inactive).

Turning to `COc1cccc2sc3cc(NCC[C@@H]4CCCN4C)ccc3c(=O)c12`, the activation was 46.9% (active).

With `Cc1c(C)c2c(OCC(=O)N[C@@H](C(=O)O)c3ccccc3)cc3c(c2oc1=O)CCC(C)(C)O3`, the activation is 36.6% (active).

With `COc1cc(C(=O)N2C(=O)c3cccc(N)c3C2=O)cc(OC)c1OC`, the activation was 127% (active).

Turning to `Cc1nc2ccc(N)nc2nc1C`, the activation is 49.6% (active).

As for `CC1(C)CN(c2ccc(-c3ccnc4ncnn34)cc2)C1=O`, the activation was 68.6% (active).

In the case of `Cc1ccc(C2Nc3ccccc3C(=O)N2CCN2CCNC2=O)cc1` (centres undefined), the activation was 16.7% (active).

With `O=C(NCCN1CCOCC1)c1cc(-c2cccs2)nc2ccccc12`, the activation is 24.8% (active).

As to `COCc1cc(=O)[nH]c2cc(NC(=O)C(F)(F)F)c(C)cc12`, the activation is 239% (active).

In the case of `C/C(=C\c1ccccc1)C1NC(=O)c2c(sc3c2CCCC3)N1` (centres undefined), the activation is 22.4% (active).

`CN(C)Cc1c(O)ccc2c(=O)c(-c3ccccc3Cl)coc12`: the activation was 70.2% (active).

In the case of `CCc1ccc(-c2cc(C(=O)NCc3ccco3)c3ccccc3n2)s1`, the activation is 75.3% (active).

Turning to `COC(=O)c1c(C)c(C)nc(N)c1C#N`, the activation is 71.3% (active).

With `Cc1cc(S(=O)(=O)c2cc3ccc(O)c(C)c3oc2=O)ccc1F`, the activation is 59.1% (active).

Consider `Cc1cc2cc3n(c2nn1)N=C(Cl)CC3`, for which the activation was 33.3% (active).

Consider `Cc1nc2ccccc2cc1O`, for which the activation was -5.12% (inactive).

Turning to `Nc1ccccc1-c1nc2ccncc2[nH]1`, the activation was 2.63% (inactive).

With `c1ccc(-c2cn3cccnc3n2)cc1`, the activation is 68.7% (active).

Regarding `CN1c2ccccc2-c2nc3ccccc3n2C1c1ccco1` (centres undefined), the activation is 7.38% (inactive).

As to `CCOc1ccc(N2C(=O)CC(N(O)c3ccccc3)C2=O)cc1` (centres undefined), the activation is 166% (active).

As to `COC(=O)c1cc(N2CCNCC2)nc2ccccc12`, the activation is 17.1% (active).

Regarding `CCOC(=O)C1=C(O)/C(=C/c2ccc(OCC(=O)Nc3ccc(C)cc3)cc2)N=C1C`, the activation is 2.24% (inactive).

Turning to `COC(=O)c1cnn2c(C(F)(F)F)cc(-c3ccco3)nc12`, the activation is 38.9% (active).

In the case of `CN(C)C(=O)c1coc2nc3ccccc3nc12`, the activation is 104% (active).

Consider `CNc1cncc(-c2ccc(NS(C)(=O)=O)cc2)n1`, for which the activation is 39.7% (active).

Regarding `Cc1cccn2c(=O)c3cc(C(=O)NCCN4CCOCC4)c(=N)n(Cc4cccnc4)c3nc12`, the activation was 17.1% (active).

With `Cc1cc(N2CCOCC2)nc2ccc(NC(=S)N3CCN(Cc4ccccc4)CC3)cc12`, the activation is 9.27% (inactive).

Consider `Cc1cc(C)c2nc3nc(C)cc(C)c3c(N)c2c1`, for which the activation is 69% (active).

As for `Clc1ccc(-c2cccc3nccn23)cc1`, the activation was 8.31% (inactive).

For `C=CCn1c(N)c(S(=O)(=O)c2cccs2)c2nc3ccccc3nc21`, the activation was 8.74% (inactive).

`COc1cccc(NC(=O)CN(C)C(=O)/C=C/c2cc(OC)ccc2OC)c1`: the activation was -101% (inactive).

For `O=C(/C=C/c1ccc2c(c1)OCCO2)c1ccc(O)cc1`, the activation was 3.2% (inactive).

On to `CCC(c1nnnn1Cc1ccco1)N(CCc1ccccc1)Cc1cc2ccc(OC)cc2[nH]c1=O` (centres undefined), for which the activation was -0.98% (inactive).

As to `COc1cc(/C=N\NC(=O)c2nonc2N)c(OC)cc1Br`, the activation is 75.4% (active).

For `N#CC1=C(N)Oc2c(sc3ccccc23)C1c1ccco1` (centres undefined), the activation was -25.1% (inactive).

As to `CN(C(=O)c1cc2c(=O)n3ccccc3nc2s1)C1CCCCC1`, the activation was 33% (active).

For the compound `COc1nc(N=C(N)N)nc2c(C)cccc12`, the activation was 23.8% (active).

On to `CC(C)=NN1C(=O)c2ccccc2NC1(C)C`, for which the activation is 25% (active).

`CCOCCCNC(=O)c1cc2c(=O)n3ccccc3nc2s1`: the activation is 74.1% (active).

Consider `COC(=O)C1=NN(c2ccccc2)C2C(=O)N(c3ccccc3OC)C(=O)C12` (centres undefined), for which the activation is 21.2% (active).

On to `Cc1cc(=O)oc2c3c(cc(OCC(=O)N[C@H](C(=O)O)c4ccccc4)c12)OC(C)(C)CC3`, for which the activation is 34% (active).

Consider `CCCCc1cc(=O)oc2cc(C)cc(OCc3nn[nH]n3)c12`, for which the activation is 28.8% (active).

On to `CCc1nc(Nc2ccc(NC(C)=O)cc2)c2oc3ccccc3c2n1`, for which the activation is 69.9% (active).

For `CN(C)CCCn1c(N)c(C#N)c2nc(C#N)c(C#N)nc21`, the activation was 38% (active).

Turning to `O=C(O)c1ccc2c3c(cccc13)C(=O)N(OS(=O)(=O)c1ccccc1)C2=O`, the activation is 181% (active).

For the compound `CCOC(=O)c1[nH]c2ccc(OC)cc2c1NC(=O)CCN1CCN(Cc2ccccc2)CC1`, the activation is 1.17% (inactive).

For `CC(=O)NN1C(=O)c2ccccc2NC1c1ccccc1` (centres undefined), the activation is 33.8% (active).

Consider `COC(=O)Cc1nc2c(N)nc(N)nc2[nH]c1=O`, for which the activation is 18.7% (active).

For `CN1CCCc2cc(C#N)c(=O)[nH]c21`, the activation is 33.1% (active).

Turning to `CCCCN(CCCC)CC(O)Cn1c2ccccc2c(=O)c2ccccc21` (centres undefined), the activation is 13.8% (active).

`Cc1cccn2c(=O)c3cc(C#N)c(=NC(=O)c4cccnc4)n(CC4CCCO4)c3nc12` (centres undefined): the activation was -75.3% (inactive).

With `Cc1coc2c1c(C)cc1oc(=O)c(CC(=O)NCC(=O)N[C@H](C(=O)O)C(C)C)c(C)c12`, the activation is 38.2% (active).

As for `COc1cccc(OCc2cc(/C=N/NC(=O)c3nc(Cl)c(Cl)c(N)c3Cl)ccc2OC)c1`, the activation is 62.4% (active).

`CCOc1ccc(-n2c(SCC(=O)Nc3cc(C)c(NC(=O)c4ccccc4)cc3OC)nnc2-c2cccs2)cc1`: the activation is 15.9% (active).
